Structures are written as SMILES. Results filed as inconclusive are left out. Entries that show only a call come without a potency. A number with no mark means an inactive call. The source made the active and inactive calls. Calls follow the shape of the dose curve; as a rule, active = well fitted cell-killing curve with a large enough effect; inconclusive = small, poorly fitted or top-dose-only effect, or effect the other way; inactive = flat fitted curve, though single readings scatter.
Potency is read from the fitted curve at half-maximal effect.

The first assay relates to CAOV3. Briefly: Primary qHTS to identify gynecologic anti-cancer compounds using libraries of approved drugs and bioactive compounds (AID 1345084). Also: nearly all actives have a fitted effect of over 55% in size. To be noted: Gynecologic cancer cell panel viability, ATPlite luminescence, 48 h; series mostly up to 57.5 µM. An outline of the steps: (§1)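 ATP-based viability (ATPlite), 1,000 cells/well, 16 h pre-incubation, 48 h compound at 37 C, 5% CO2, 15 min RT before read.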
(Quantitative high-throughput screening tests each substance at several concentrations.)
Turning to `NC(=O)NC(=O)Cc1ccccc1`, the Potency result is “inactive”.

With `N[C@H](C(=O)O)c1ccc(O)cc1`, the Potency entry was “inactive”.

Regarding `NC(=O)c1ncn([C@@H]2O[C@H](CO)[C@@H](O)[C@H]2O)n1`, the Potency result was “inactive”.

Take `Nc1ccc(S(=O)(=O)NC(=O)c2ccccc2)cc1`: the Potency entry is “inactive”.

Take `N[C@H]1C(O)O[C@H](CO)[C@@H](O)[C@@H]1O` (stereo partly drawn): the Potency entry is “inactive”.

As to `OC[C@H]1O[C@@H](O[C@@H]2[C@@H](CO)O[C@](O)(CO)[C@H]2O)[C@H](O)[C@@H](O)[C@H]1O`, the Potency entry was “inactive”.

Regarding `CN(C)CCCO[C@@H]1[C@H]2OC(C)(C)O[C@H]2O[C@@H]1C(O)CO` (stereo partly drawn), the Potency result was “inactive”.

On to `C[C@@H]1CC[C@@]2(OC1)O[C@H]1C[C@H]3[C@@H]4CC[C@H]5C[C@@H](O)CC[C@]5(C)[C@H]4CC(=O)[C@]3(C)[C@H]1[C@@H]2C`, for which the activity change, negative = cytotoxicity was -7.17% [at 6.55 µM].

`CC1=C(CC(=O)O)c2cc(F)ccc2/C1=C\c1ccc(S(C)=O)cc1` (stereo not drawn): the Potency entry is “inactive”.

For `CC(=O)O[C@@]12CO[C@@H]1C[C@H](O)[C@@]1(C)C(=O)[C@H](O)C3=C(C)[C@@H](OC(=O)[C@H](O)[C@@H](NC(=O)OC(C)(C)C)c4ccccc4)C[C@@](O)([C@@H](OC(=O)c4ccccc4)[C@H]21)C3(C)C`, the Potency result was “inactive”.

As to `Cc1cc(N)c2ccccc2[n+]1CCCCCCCCCC[n+]1c(C)cc(N)c2ccccc21`, the Potency was 14.1 µM (active).

With `O=S(=O)(O)c1cc(I)c(O)c2ncccc12`, the Potency result is “inactive”.

For the molecule `C=CCn1c(=O)n([C@@H]2O[C@H](CO)[C@@H](O)[C@H]2O)c2nc(N)[nH]c(=O)c21`, the Potency result was “inactive”.

For the molecule `CC(=O)c1ccc2c(c1)N(CCCN(C)C)c1ccccc1S2`, the Potency result is “inactive”.

In the case of `CC1(C)CO[C@@H](CC(=O)O)CN1`, the Potency result was “inactive”.

In the case of `CC(=O)Oc1c(C)c(C)c2c(c1C)CC[C@@](C)(CCC[C@H](C)CCC[C@H](C)CCCC(C)C)O2`, the Potency entry is “inactive”.

For `C[C@H](N)[C@H](O)c1cccc(O)c1`, the Potency entry was “inactive”.

Consider `COC(=O)C1=C(C)NC(C)=C(C(=O)OC)C1c1ccccc1[N+](=O)[O-]`, for which the Potency entry is “inactive”.

For the molecule `CCN(CC)CCCC(C)Nc1c2ccc(Cl)cc2nc2ccc(OC)cc12` (stereo not drawn), the Potency was 3.98 µM (active).

Turning to `CCCCN(CCCC)CC(O)c1cc(Cl)cc2c1-c1ccc(Cl)cc1/C2=C/c1ccc(Cl)cc1` (stereo not drawn), the Potency result is “inactive”.

For the molecule `CC(=O)NC(Cc1ccccc1)C(=O)O` (stereo not drawn), the Potency entry was “inactive”.

`CC[C@@]1(c2ccccc2)NC(=O)N(C)C1=O`: the Potency entry was “inactive”.

The test system of another assay is CASKI. Described as above. As to conditions: Gynecologic cancer cell panel viability, ATPlite luminescence, 48 h; series mostly up to 57.5 µM. An outline of the steps:
as §1
Regarding `NC(=O)NC(=O)Cc1ccccc1`, the Potency result is “inactive”.

In the case of `NC(=O)NNc1ccccc1`, the Potency entry was “inactive”.

As for `N[C@H](C(=O)O)c1ccc(O)cc1`, the Potency result was “inactive”.

Regarding `NC(=O)c1ncn([C@@H]2O[C@H](CO)[C@@H](O)[C@H]2O)n1`, the Potency entry was “inactive”.

Turning to `Nc1ccc(S(=O)(=O)NC(=O)c2ccccc2)cc1`, the Potency entry is “inactive”.

For the molecule `N[C@H]1C(O)O[C@H](CO)[C@@H](O)[C@@H]1O` (stereo partly drawn), the Potency result is “inactive”.

Regarding `O=S(=O)(O)NC1CCCCC1`, the Potency result was “inactive”.

`OC[C@H]1O[C@@H](O[C@@H]2[C@@H](CO)O[C@](O)(CO)[C@H]2O)[C@H](O)[C@@H](O)[C@H]1O`: the Potency result was “inactive”.

`CN(C)CCCO[C@@H]1[C@H]2OC(C)(C)O[C@H]2O[C@@H]1C(O)CO` (stereo partly drawn): the Potency result is “inactive”.

`C[C@@H]1CC[C@@]2(OC1)O[C@H]1C[C@H]3[C@@H]4CC[C@H]5C[C@@H](O)CC[C@]5(C)[C@H]4CC(=O)[C@]3(C)[C@H]1[C@@H]2C`: the activity change, negative = cytotoxicity was 7.56% [at 6.55 µM].

Take `CC1=C(CC(=O)O)c2cc(F)ccc2/C1=C\c1ccc(S(C)=O)cc1` (stereo not drawn): the Potency entry is “inactive”.

`CC(=O)O[C@@]12CO[C@@H]1C[C@H](O)[C@@]1(C)C(=O)[C@H](O)C3=C(C)[C@@H](OC(=O)[C@H](O)[C@@H](NC(=O)OC(C)(C)C)c4ccccc4)C[C@@](O)([C@@H](OC(=O)c4ccccc4)[C@H]21)C3(C)C`: the Potency result is “inactive”.

For the molecule `C[C@H]1O[C@@H](n2cc(F)c(=O)[nH]c2=O)[C@H](O)[C@@H]1O`, the Potency result is “inactive”.

As for `O=S(=O)(O)c1cc(I)c(O)c2ncccc12`, the Potency result was “inactive”.

With `CN1[C@@H]2CC(OC(=O)[C@H](CO)c3ccccc3)C[C@H]1[C@@H]1O[C@@H]12` (stereo partly drawn), the Potency entry was “inactive”.

Turning to `CC1(C)OC(=O)NC1=O`, the Potency result was “inactive”.

In the case of `CCCCCCCCCCCCCCCCCCOCC(O)CO` (stereo not drawn), the Potency result was “inactive”.

For the molecule `CC(=O)CCC(=O)O`, the Potency entry was “inactive”.

With `C=CCn1c(=O)n([C@@H]2O[C@H](CO)[C@@H](O)[C@H]2O)c2nc(N)[nH]c(=O)c21`, the Potency result is “inactive”.

On to `CC(=O)c1ccc2c(c1)N(CCCN(C)C)c1ccccc1S2`, for which the Potency entry is “inactive”.

Consider `CC1(C)CO[C@@H](CC(=O)O)CN1`, for which the Potency result is “inactive”.

Regarding `CC(=O)Oc1c(C)c(C)c2c(c1C)CC[C@@](C)(CCC[C@H](C)CCC[C@H](C)CCCC(C)C)O2`, the Potency result is “inactive”.

Turning to `COc1ccc2cc1Oc1ccc(cc1)C[C@H]1c3c(cc4c(c3Oc3cc5c(cc3OC)CCN(C)[C@@H]5C2)OCO4)CCN1C`, the Potency entry was “inactive”.

In the case of `CC[C@H]1CN2CCc3cc(OC)c(OC)cc3[C@@H]2C[C@@H]1C[C@H]1NCCc2cc(OC)c(OC)cc21`, the Potency was 0.355 µM (active).

For `C[C@H](N)[C@H](O)c1cccc(O)c1`, the Potency result was “inactive”.

Turning to `COC(=O)C1=C(C)NC(C)=C(C(=O)OC)C1c1ccccc1[N+](=O)[O-]`, the Potency entry is “inactive”.

`Cc1cc(O)cc2c1O[C@](C)(CCC[C@H](C)CCC[C@H](C)CCCC(C)C)CC2`: the Potency entry is “inactive”.

With `CCCCN(CCCC)CC(O)c1cc(Cl)cc2c1-c1ccc(Cl)cc1/C2=C/c1ccc(Cl)cc1` (stereo not drawn), the Potency entry was “inactive”.

`CC(=O)NC(Cc1ccccc1)C(=O)O` (stereo not drawn): the Potency result was “inactive”.

Regarding `CC(=O)OCC(=O)[C@@]1(O)CC[C@H]2[C@@H]3CCC4=CC(=O)CC[C@]4(C)[C@H]3C(=O)C[C@@]21C`, the Potency result is “inactive”.

As to `CC[C@@]1(c2ccccc2)NC(=O)N(C)C1=O`, the Potency entry is “inactive”.

Values taken from PubChem BioAssay (NCATS).
